# Results as given in PubChem BioAssay.
# “And” between values parts separate entries of the source, which are not always exact repeats. Equal values may be shown once. The source made the active and inactive calls.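 Rule for the calls, unless noted: active = thallium flux through the channel raised or lowered by more than 3 SD from vehicle-only wells, actives on both sides; inactive = the rest.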
# Columns and labels:
# [1] = liver-stage malaria parasite growth inhibition, primary screen, cell-based, HepG2, luciferase luminescence, HepG2 viability (AID 624349; in the data active = parasite load remaining mostly below about 12%, no sharp cut-off; inactive = mostly above about 10%;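 note: 100% = mean of DMSO negative control wells on the same plate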); details: P. berghei liver stage in HepG2, luciferase luminescence, concentration not given here; parasite load remaining: stronger effect = lower value; viability: measured here: HepG2 viability without parasites
# [2] = Cy5 fluorescence interference with SSB-bound oligo, artefact control for HCV NS3 helicase inhibitor project, biochemical, NIH Clinical Collection, E. coli SSB (AID 743268; call rule not given here)
# [3] = tested on: Hepatitis C virus NS3 helicase; experiment: HCV NS3 helicase inhibitors, primary screen, biochemical, fluorescence polarization, NIH Clinical Collection (AID 743270; call rule not given here); details: NS3 helicase binding to Cy5-dT15 DNA, stronger effect = higher value, concentration not given here
# [4] = biological target: Single-stranded DNA-binding protein (Escherichia coli (strain K12)) (UniProt P0AGE0); experiment: E. coli SSB displacement from DNA, counter-screen for HCV NS3 helicase inhibitor project, biochemical, fluorescence polarization, NIH Clinical Collection (AID 743271; in the data active = inhibition above about 28%); details: stronger effect = higher value, concentration not given here
# [5] = fluorescence interference in NS3h assay format, artefact control for HCV NS3 helicase inhibitor project, biochemical, NIH Clinical Collection (AID 743272; call rule not given here;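 note: HCV NS3 helicase with a Cy5 labelled single stranded DNA probe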); details: fluorescence interference counterscreen, stronger effect = lower value
# [6] = tested on: Neuropilin-2 / VEGF-C interaction (human); experiment: inhibitors of NRP2–VEGF-C binding, biochemical, microplate binding format, z-score (AID 743281; call rule not given here); details: microplate NRP2/VEGF-C binding assay; stronger effect = lower value
# [7] = modulation of C. elegans fzo-1 (AID 1259413; call rule not given here;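 note: fzo-1 mutant C. elegans worms in liquid wells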); details: C. elegans fzo-1 modulator screen, mean read-out; stronger effect = higher value
# [8] = sensitizers of A549 cells to miR-34 induction, primary screen, imaging, A549 dox-inducible miR-34, nuclei and caspase counts (AID 1347080;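 active = compounds whose cell count with miR-34 switched on is under 0.7 times the count with it off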); details: A549 miR-34 inducible, Hoechst nuclei count, 48 h
# F380Y = experiment: modulators of BK channel variants, profiling panel, selectivity assay, cell-based, U2OS BacMam, thallium flux, beta subunits (AID 1259406); details: at 30 µM;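 note: initial slope of Thallos dye fluorescence rise after thallium is added; log ratio against the mean of 0.3% DMSO vehicle wells on the same plate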
# F380Y/beta1 = experiment: as above; details: at 30 µM
# F380Y/beta2Delta = experiment: as above; details: at 30 µM
# F380Y/beta4 = experiment: as above; details: at 30 µM
# [9] = biological target: Calcium-activated potassium channel subunit alpha-1 (Homo sapiens) + Leucine-rich repeat-containing protein 26 (Homo sapiens) (UniProt Q12791+Q2I0M4); experiment: as above; details: F380Y/Slo1WT/gamma1, at 30 µM
# R275C = experiment: as above; details: at 30 µM
# R275C/beta1 = experiment: as above; details: at 30 µM
# R275C/beta2Delta = experiment: as above; details: at 30 µM
# R275C/beta4 = experiment: as above; details: at 30 µM
# R275C/Slo1WT/beta2 = experiment: as above; details: at 30 µM
# [10] = differential killing of epithelial or mesenchymal cells, primary screen, imaging, PC-3E GFP, TEM4-18 mCherry, co-culture (AID 1345086;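 active = compounds killing one labelled cell type while sparing the other, by normalised counts and ratio limits, not self-fluorescent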;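 note: cells exposed to compound for 72 h before imaging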;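 for red/green cell ratio (normalised): normalised mesenchymal count divided by normalised epithelial count so high means epithelial killing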); details: imaging cell counts, at 1 µM
# [11] = measured here: relative caspase fold change +Dox/-Dox
# [12] = measured here: total cells with miR-34 induction, stronger effect = lower value
# [13] = measured here: total cells without miR-34 induction
# Chain of Calcium-activated potassium channel subunit alpha-1 (Homo sapiens) + Leucine-rich repeat-containing protein 26 (Homo sapiens) (Q2I0M4 whole entry, looked up, one chain of several): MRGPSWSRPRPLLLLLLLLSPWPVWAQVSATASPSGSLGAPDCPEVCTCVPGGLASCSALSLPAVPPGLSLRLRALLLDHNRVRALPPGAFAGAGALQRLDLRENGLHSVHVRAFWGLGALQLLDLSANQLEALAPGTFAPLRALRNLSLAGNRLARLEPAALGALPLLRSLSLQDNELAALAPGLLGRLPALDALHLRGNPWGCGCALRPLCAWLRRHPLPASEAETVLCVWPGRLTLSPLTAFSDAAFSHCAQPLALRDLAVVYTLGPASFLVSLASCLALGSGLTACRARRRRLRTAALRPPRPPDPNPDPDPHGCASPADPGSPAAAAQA
structure (smiles),measurement,setting,value
Oc1cc2c(cc1O)[C@H]1c3ccccc3CN[C@@H]1CC2,parasite load remaining,[1],31.6% (inactive)
same,viability,[1],68.7%
same,fluorescence ratio,[2],0.94 (inactive)
same,inhibition,[3],-5.46% (inactive)
same,inhibition,[4],-4.33% (inactive)
same,fluorescence ratio,[5],0.91 (inactive)
same,z-score,[6],-4.26 (active)
same,mean signal,[7],249 (inactive)
same,fold change,"[8]; stronger effect = lower value, cell number ratio, induced over uninduced",0.969 (inactive)
same,fold change,[8]; [11],0.736
same,cell count,[8]; [12],8740
same,cell count,[8]; [13],9020
same,log fold change Tl+ flux,F380Y,-0.103 (inactive)
same,log fold change Tl+ flux,F380Y/beta1,0.0598 (inactive)
same,log fold change Tl+ flux,F380Y/beta2Delta,-0.0567 (inactive)
same,log fold change Tl+ flux,F380Y/beta4,-0.0725 (inactive)
same,log fold change Tl+ flux,[9],0.0857 (inactive)
same,log fold change Tl+ flux,R275C,-0.0506 (inactive)
same,log fold change Tl+ flux,R275C/beta1,0.0796 (active)
same,log fold change Tl+ flux,R275C/beta2Delta,0.137 (active)
same,log fold change Tl+ flux,R275C/beta4,0.0776 (inactive)
same,log fold change Tl+ flux,R275C/Slo1WT/beta2,0.0271 (inactive)
CC[C@@H](C(N)=O)N1CCCC1=O,parasite load remaining,[1],91.8% (inactive) and 41.8% (inactive)
same,viability,[1],70% and 106%
same,fluorescence ratio,[2],1.01 (inactive)
same,inhibition,[3],7.52% (inactive)
same,inhibition,[4],9.91% (inactive)
same,fluorescence ratio,[5],1.02 (inactive)
same,z-score,[6],-0.78 (inactive)
same,mean signal,[7],234 (inactive)
same,fold change,[8]; stronger effect = lower value,1.08 (inactive) and 0.876 (inactive)
same,fold change,[8]; [11],1.59 and 0.289
same,cell count,[8]; [12],11300 and 10400
same,cell count,[8]; [13],10400 and 11900
same,log fold change Tl+ flux,F380Y,-0.0178 (inactive)
same,log fold change Tl+ flux,F380Y/beta1,-0.022 (inactive)
same,log fold change Tl+ flux,F380Y/beta2Delta,-0.0158 (inactive)
same,log fold change Tl+ flux,F380Y/beta4,0.0243 (inactive)
same,log fold change Tl+ flux,[9],-0.0482 (inactive)
same,log fold change Tl+ flux,R275C,0.037 (inactive)
same,log fold change Tl+ flux,R275C/beta1,-0.0285 (inactive)
same,log fold change Tl+ flux,R275C/beta2Delta,-0.00577 (inactive)
same,log fold change Tl+ flux,R275C/beta4,-0.0209 (inactive)
same,log fold change Tl+ flux,R275C/Slo1WT/beta2,-0.0311 (inactive)
CC1CCC[C@H](O)CCCCCc2cc(O)cc(O)c2C(=O)O1 (some centres undefined),parasite load remaining,[1],34.2% (inactive)
same,viability,[1],64.7%
same,fluorescence ratio,[2],1.04 (inactive)
same,inhibition,[3],2.77% (inactive)
same,inhibition,[4],0.67% (inactive)
same,fluorescence ratio,[5],0.99 (inactive)
same,z-score,[6],-0.653 (inactive)
same,mean signal,[7],252 (inactive)
same,log fold change Tl+ flux,F380Y,0.0327 (inactive)
same,log fold change Tl+ flux,F380Y/beta1,0.0798 (inactive)
same,log fold change Tl+ flux,F380Y/beta2Delta,-0.0124 (inactive)
same,log fold change Tl+ flux,F380Y/beta4,0.0166 (inactive)
same,log fold change Tl+ flux,[9],0.0353 (inactive)
same,log fold change Tl+ flux,R275C,-0.00393 (inactive)
same,log fold change Tl+ flux,R275C/beta1,0.141 (active)
same,log fold change Tl+ flux,R275C/beta2Delta,0.1 (active)
same,log fold change Tl+ flux,R275C/beta4,0.0349 (inactive)
same,log fold change Tl+ flux,R275C/Slo1WT/beta2,0.035 (inactive)
COc1ccc2c(c1)C13CCCC[C@@H]1C(C2)N(C)CC3 (some centres undefined),parasite load remaining,[1],74.7% (inactive)
same,viability,[1],74%
same,fluorescence ratio,[2],0.98 (inactive)
same,inhibition,[3],0.4% (inactive)
same,inhibition,[4],2.21% (inactive)
same,fluorescence ratio,[5],0.92 (inactive)
same,z-score,[6],-0.757 (inactive)
same,mean signal,[7],229 (inactive)
CN1C(=O)CN=C(c2ccccc2)c2cc(Cl)ccc21,parasite load remaining,[1],122% (inactive)
same,viability,[1],81.8%
same,fluorescence ratio,[2],1.03 (inactive)
same,inhibition,[3],-1.98% (inactive)
same,inhibition,[4],0.67% (inactive)
same,fluorescence ratio,[5],1.02 (inactive)
same,z-score,[6],-0.636 (inactive)
same,mean signal,[7],240 (inactive)
same,fold change,[8]; stronger effect = lower value,0.967 (inactive)
same,fold change,[8]; [11],1.74
same,cell count,[8]; [12],9270
same,cell count,[8]; [13],9590
same,log fold change Tl+ flux,F380Y,0.00227 (inactive)
same,log fold change Tl+ flux,F380Y/beta1,-0.0264 (inactive)
same,log fold change Tl+ flux,F380Y/beta2Delta,0.0204 (inactive)
same,log fold change Tl+ flux,F380Y/beta4,0.0209 (inactive)
same,log fold change Tl+ flux,[9],-0.0437 (inactive)
same,log fold change Tl+ flux,R275C,-0.0487 (inactive)
same,log fold change Tl+ flux,R275C/beta1,-0.07 (inactive)
same,log fold change Tl+ flux,R275C/beta2Delta,-0.0058 (inactive)
same,log fold change Tl+ flux,R275C/beta4,0.0195 (inactive)
same,log fold change Tl+ flux,R275C/Slo1WT/beta2,0.0176 (inactive)
CC12CCC(=O)C=C1CC[C@@H]1[C@@H]2CCC2(C)[C@@H](O)CC[C@@H]12 (some centres undefined),outcome,[6],inactive
same,mean signal,[7],263 (inactive)
COc1cc(=O)oc(/C=C/C=C/C=C/C(C)=C/[C@@]2(C)O[C@@H](C)[C@@](C)(O)[C@@H]2O)c1C,red/green cell ratio (normalised),"[10]; actives lie on both sides, counts scaled to control wells, 1 = unselective",0.98 (inactive)
same,normalised cell number,[10]; measured here: epithelial PC-3E GFP cell survival,0.87
same,normalised cell number,[10]; measured here: mesenchymal TEM4-18 mCherry cell survival,0.85
CC12CC[C@H]3[C@@H](CCC4=CC(=O)CC[C@@H]43)[C@@H]1CC[C@@H]2O (some centres undefined),outcome,[6],inactive
same,mean signal,[7],225 (inactive)
